The source made the active and inactive calls.
How the values were obtained:
[1] = small molecules captured by biotinylated probe aFSTL3 – biochemical, small-molecule microarray, fluorescence 635/667, stem cell growth factor project, primary screen (AID 1064); conditions: higher = more signal;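 also: measures binding of the biotinylated anti-FSTL3 antibody to printed compounds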
[2] = binders from COS7 lysate, DM2A8 probe, primary screen, torsin A project, cell lysate, small-molecule microarray, fluorescence 635/667 (AID 1065); conditions: higher = more signal, COS7 lysate expressing mutant human TOR1A
[3] = small molecules captured by biotinylated probe aFGF2 – biochemical, small-molecule microarray, fluorescence 635/667, stem cell growth factor project, primary screen (AID 1067); conditions: higher = more signal;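 also: measures binding of biotinylated aFGF2 protein to printed compounds on slides; z-score merges feature fluorescence and signal-to-noise across triplicate slides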
[4] = small molecules captured by biotinylated probe aFGF10 – biochemical, small-molecule microarray, fluorescence 635/667, stem cell growth factor project, primary screen (AID 1071); conditions: higher = more signal;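 also: score merges 667 nm spot intensity and signal to noise from triplicate slides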
[5] = biological target: Neurogenic locus notch homolog protein 2 (Homo sapiens) (UniProt Q04721); assay: small molecules binding Notch2 protein – biochemical, small-molecule microarray, 635 nm fluorescence, stem cell growth factors, primary screen (AID 1073); conditions: higher = more signal
[6] = biological target: Pro-neuregulin-1, membrane-bound isoform (Homo sapiens) (UniProt Q02297); assay: small molecules binding neuregulin-1 protein – biochemical, small-molecule microarray, fluorescence 635/667, psychiatric disease protein project, primary screen (AID 1075); conditions: NRG1 binding, 635 nm fluorescence, higher = more signal;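 also: score combines 667 nm spot fluorescence with signal to noise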
[7] = test system: Neuregulin-1 EGF-like domain; assay: small molecules binding NRG1 EGF domain – biochemical, small-molecule microarray, 635 nm fluorescence, primary screen (AID 1081); conditions: higher = more signal;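 also: binding of the protein to compounds printed on small-molecule microarray slides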
[8] = FRG1 expression reporter modulators in myotubes – cell-based, C2C12 myotubes, firefly/Renilla luciferase, luminescence, FRG1 inhibition for FSHD, primary screen (AID 1084); conditions: FRG1 promoter luciferase, higher = more signal, called active from +8 up or from −8 down
[9] = small molecules captured by biotinylated probe aFST – biochemical, small-molecule microarray, fluorescence 635/667, stem cell growth factor project, primary screen (AID 1086); conditions: higher = more signal;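 also: score merges 667 nm fluorescence with signal-to-noise of each printed compound spot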
[10] = binders of probe aHhip on microarray, primary screen, stem cell growth factor project, biochemical, small-molecule microarray, fluorescence 635/667 (AID 1087); conditions: higher = more signal;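 also: score merges spot fluorescence at 667nm with spot signal to noise ratio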
[11] = test system: PRMT1 (protein arginine N-methyltransferase 1); assay: small molecules binding arginine methyltransferase PRMT1 – biochemical, small-molecule microarray, 635 nm fluorescence, primary screen (AID 1088); conditions: higher = more signal;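 also: binding of Prmt1 protein to compounds spotted on small-molecule microarray slides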
[12] = growth effects on S. cerevisiae YJM789 – YJM789 clinical isolate, OD600, 24 h, basal, primary screen (AID 1089); conditions: higher = more signal, called active from +8 up or from −8 down;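 also: growth of clinical yeast isolate S. cerevisiae YJM 789 seeded 1000 cells per well; test concentration not given here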
[13] = S. pombe growth modifiers, basal conditions – strain 972, OD600, 24 h, no modulator, primary screen (AID 1090);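 also: basal condition with compound alone and no growth modifier present; test concentration not given here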; conditions: S. pombe 972 growth, higher = more signal, called active from +8 up or from −8 down
[14] = budding yeast growth modifiers under rapamycin – strain BY4716, OD600, 96 h, primary screen (AID 1091); also: test concentration not given here; conditions: S. cerevisiae BY4716 + rapamycin, higher = more signal, called active from +8 up or from −8 down
[15] = biological target: Torsin-1A-interacting protein 2 (Homo sapiens) (UniProt Q8NFQ8); assay: small molecules binding lysate-expressed LULL1 – cell lysate, human LULL1 lysate, 635/667 nm fluorescence, primary screen (AID 1092); conditions: small-molecule microarray, hLULL1 lysate binding, 635 nm fluorescence; higher = more signal;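 also: probe is lysate of COS7 cells overexpressing human LULL1; score merges per-feature 667 nm fluorescence with signal-to-noise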
[16] = optical density change of DRC41 E. coli – strain DRC41, OD650, 24 h, E. coli filamentation project, primary screen (AID 1093);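 also: MC1000 strain lacking acrAB efflux and sulA so SOS filamentation is blocked; test concentration not given here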; conditions: E. coli DRC41 growth, higher = more signal, called active from +8 up or from −8 down
[17] = probe aLefty2 binding to arrayed compounds – biochemical, biotinylated probe, 635/667 nm fluorescence, primary screen (AID 1094); conditions: small-molecule microarray, higher = more signal;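 also: score merges spot fluorescence near 667 nm with spot signal-to-noise ratio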
[18] = test system: Noggin (protein binding on small-molecule microarray); assay: small molecules binding Noggin protein – biochemical, 635/667 nm fluorescence, primary screen (AID 1095); conditions: 635 nm fluorescence, higher = more signal;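 also: score merges 667 nm feature fluorescence with signal to noise over triplicate slides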
[19] = biological target: Neurogenic locus notch homolog protein 3 (Homo sapiens) (UniProt Q9UM47); assay: small molecules binding NOTCH3 protein – biochemical, 635/667 nm fluorescence, primary screen (AID 1096); conditions: small-molecule microarray, 635 nm fluorescence, higher = more signal
[20] = probe aEGFR binding to arrayed compounds – biochemical, biotinylated probe, 635/667 nm fluorescence, primary screen (AID 1097); conditions: small-molecule microarray, higher = more signal;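 also: probe is a biotinylated anti-EGFR antibody binding compounds printed on slides; score combines fluorescence near 667 nm and signal to noise of each spot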

Torsin-1A-interacting protein 2 (Homo sapiens), sequence (Q8NFQ8 whole entry, looked up): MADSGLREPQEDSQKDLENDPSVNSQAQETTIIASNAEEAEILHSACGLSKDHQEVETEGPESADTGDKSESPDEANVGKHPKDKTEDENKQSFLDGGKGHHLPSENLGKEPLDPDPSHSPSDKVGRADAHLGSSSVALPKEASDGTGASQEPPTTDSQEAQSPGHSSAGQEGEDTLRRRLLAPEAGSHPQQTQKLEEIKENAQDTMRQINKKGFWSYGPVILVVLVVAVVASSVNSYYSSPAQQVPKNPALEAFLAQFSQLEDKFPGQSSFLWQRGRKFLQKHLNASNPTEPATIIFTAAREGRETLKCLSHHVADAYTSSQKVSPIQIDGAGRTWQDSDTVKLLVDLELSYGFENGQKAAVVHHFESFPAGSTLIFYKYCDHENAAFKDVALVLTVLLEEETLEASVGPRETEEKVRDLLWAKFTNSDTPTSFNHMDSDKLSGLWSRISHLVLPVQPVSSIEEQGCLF
Pro-neuregulin-1, membrane-bound isoform (Homo sapiens), sequence (Q02297 whole entry, looked up, the tested form may be a part, canonical isoform): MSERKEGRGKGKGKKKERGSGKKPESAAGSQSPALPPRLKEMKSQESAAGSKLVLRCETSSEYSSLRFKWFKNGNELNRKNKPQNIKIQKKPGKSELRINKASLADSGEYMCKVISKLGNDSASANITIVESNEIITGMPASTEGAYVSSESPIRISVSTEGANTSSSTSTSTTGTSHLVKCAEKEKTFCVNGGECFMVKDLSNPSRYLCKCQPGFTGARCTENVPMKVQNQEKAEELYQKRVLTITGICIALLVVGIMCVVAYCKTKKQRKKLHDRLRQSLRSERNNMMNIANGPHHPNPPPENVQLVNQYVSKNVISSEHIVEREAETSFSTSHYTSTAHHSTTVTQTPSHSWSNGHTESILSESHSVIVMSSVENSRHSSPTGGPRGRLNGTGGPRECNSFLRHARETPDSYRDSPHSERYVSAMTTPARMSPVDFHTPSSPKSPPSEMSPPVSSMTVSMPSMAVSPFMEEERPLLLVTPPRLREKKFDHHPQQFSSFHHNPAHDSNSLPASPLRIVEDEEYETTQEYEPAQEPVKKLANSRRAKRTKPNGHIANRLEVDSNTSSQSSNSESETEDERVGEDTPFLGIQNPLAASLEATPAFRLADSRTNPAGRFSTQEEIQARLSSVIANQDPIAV
Neurogenic locus notch homolog protein 2 (Homo sapiens), sequence (Q04721 whole entry, looked up, canonical isoform): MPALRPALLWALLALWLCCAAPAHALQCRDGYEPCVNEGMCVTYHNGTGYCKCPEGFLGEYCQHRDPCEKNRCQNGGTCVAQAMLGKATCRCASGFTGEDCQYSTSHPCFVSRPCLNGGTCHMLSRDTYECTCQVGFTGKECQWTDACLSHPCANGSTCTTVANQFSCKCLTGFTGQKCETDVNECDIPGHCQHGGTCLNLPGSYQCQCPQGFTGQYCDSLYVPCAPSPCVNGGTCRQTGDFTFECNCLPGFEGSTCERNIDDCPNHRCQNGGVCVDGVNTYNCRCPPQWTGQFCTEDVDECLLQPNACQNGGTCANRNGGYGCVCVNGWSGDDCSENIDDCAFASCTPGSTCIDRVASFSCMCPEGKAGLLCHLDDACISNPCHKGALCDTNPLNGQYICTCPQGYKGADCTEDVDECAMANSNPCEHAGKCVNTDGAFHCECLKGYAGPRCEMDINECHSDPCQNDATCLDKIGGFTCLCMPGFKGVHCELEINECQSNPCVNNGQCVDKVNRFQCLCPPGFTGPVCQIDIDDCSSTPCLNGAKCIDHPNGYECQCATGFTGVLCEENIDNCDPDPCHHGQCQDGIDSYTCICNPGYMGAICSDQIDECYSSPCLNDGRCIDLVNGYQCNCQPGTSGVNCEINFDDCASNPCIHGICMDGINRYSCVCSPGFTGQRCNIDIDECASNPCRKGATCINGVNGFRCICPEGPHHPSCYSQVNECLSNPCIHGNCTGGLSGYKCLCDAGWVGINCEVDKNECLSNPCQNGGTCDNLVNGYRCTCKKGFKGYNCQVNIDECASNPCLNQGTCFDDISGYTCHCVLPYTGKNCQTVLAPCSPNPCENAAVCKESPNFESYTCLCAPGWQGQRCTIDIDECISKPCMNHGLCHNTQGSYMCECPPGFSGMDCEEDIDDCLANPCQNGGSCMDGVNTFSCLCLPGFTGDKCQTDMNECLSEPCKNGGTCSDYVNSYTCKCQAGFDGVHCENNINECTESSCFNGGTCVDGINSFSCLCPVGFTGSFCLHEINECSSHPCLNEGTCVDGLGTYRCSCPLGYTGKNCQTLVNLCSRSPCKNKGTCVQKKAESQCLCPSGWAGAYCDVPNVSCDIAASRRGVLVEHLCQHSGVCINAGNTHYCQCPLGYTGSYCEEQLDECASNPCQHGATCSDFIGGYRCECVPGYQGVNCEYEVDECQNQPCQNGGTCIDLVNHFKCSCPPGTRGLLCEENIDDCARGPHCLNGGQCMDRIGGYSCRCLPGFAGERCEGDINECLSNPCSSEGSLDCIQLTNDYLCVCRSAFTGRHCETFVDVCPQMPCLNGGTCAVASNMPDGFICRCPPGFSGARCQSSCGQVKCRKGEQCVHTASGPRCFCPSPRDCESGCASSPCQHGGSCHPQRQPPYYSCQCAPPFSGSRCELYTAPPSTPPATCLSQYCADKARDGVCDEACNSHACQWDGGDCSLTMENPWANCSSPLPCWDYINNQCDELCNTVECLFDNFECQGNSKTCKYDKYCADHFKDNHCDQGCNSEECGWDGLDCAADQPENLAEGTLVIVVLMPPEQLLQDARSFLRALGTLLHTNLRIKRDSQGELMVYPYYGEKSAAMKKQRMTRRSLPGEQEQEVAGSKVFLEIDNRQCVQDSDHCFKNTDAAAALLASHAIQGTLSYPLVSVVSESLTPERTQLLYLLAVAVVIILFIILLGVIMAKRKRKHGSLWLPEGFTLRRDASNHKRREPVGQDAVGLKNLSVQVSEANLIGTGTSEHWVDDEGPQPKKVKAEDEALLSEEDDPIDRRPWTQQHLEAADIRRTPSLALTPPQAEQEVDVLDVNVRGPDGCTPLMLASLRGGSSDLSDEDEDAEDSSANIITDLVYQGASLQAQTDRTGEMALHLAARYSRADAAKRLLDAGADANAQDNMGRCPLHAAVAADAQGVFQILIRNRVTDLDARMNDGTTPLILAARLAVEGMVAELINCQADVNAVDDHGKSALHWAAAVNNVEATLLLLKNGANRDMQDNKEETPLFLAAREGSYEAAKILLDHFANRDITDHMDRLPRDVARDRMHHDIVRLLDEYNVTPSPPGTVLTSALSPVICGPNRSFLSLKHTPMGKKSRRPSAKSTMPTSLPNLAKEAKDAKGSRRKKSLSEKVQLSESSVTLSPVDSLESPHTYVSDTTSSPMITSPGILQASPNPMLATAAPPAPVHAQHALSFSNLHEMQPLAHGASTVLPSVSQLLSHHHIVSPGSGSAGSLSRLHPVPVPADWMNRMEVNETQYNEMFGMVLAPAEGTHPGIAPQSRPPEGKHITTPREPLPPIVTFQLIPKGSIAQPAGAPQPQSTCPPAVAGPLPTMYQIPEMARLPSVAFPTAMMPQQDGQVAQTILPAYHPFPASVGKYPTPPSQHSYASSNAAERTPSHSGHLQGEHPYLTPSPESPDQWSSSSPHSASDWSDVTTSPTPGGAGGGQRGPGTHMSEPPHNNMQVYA

SMILES	composite z-score [1]	composite z-score [2]	composite z-score [3]	composite z-score [4]	composite z-score [5]	composite z-score [6]	composite z-score [7]	z-score [8]	composite z-score [9]	composite z-score [10]	composite z-score [11]	z-score [12]	z-score [13]	z-score [14]	composite z-score [15]	z-score [16]	composite z-score [17]	composite z-score [18]	composite z-score [19]	composite z-score [20]
CC(C)N1CC=CC23O[C@@H]4C=CCCOC(=O)C4[C@H]2C(=O)N(CCCCCO)[C@@H]3C1=O (stereo not given in full)	-0.0451	-1.06	-0.103	0.279	-0.905	1.93	1.21	-0.928 (inactive)	-0.352	-0.353	0.08	-0.0489 (inactive)	-0.0017 (inactive)	-0.569 (inactive)	0.988	0.447 (inactive)	-0.242	0.154	-0.23	-0.236
Cc1c(-c2ccc(-c3ccc(Cl)c(Cl)c3)o2)nc(-c2ccccc2)c2c1CO[Si]2(C(C)C)C(C)C	-0.0834	0.343	-0.047	0.42	-0.558	0.568	0.294	0.422 (inactive)	-0.324	0.21	0.371	-0.657 (inactive)	-1.69 (inactive)	0.069 (inactive)	0.867	-1.34 (inactive)	-0.216	0.423	-0.0183	-0.231
CC(C)CNC(=O)[C@@H]1c2ccccc2C(=O)N(Cc2ccccc2Cl)[C@H]1c1ccc(CO)cc1	0.29	0.0116	-0.129	-0.833	-0.595	-1.27	0.252	-1.38 (inactive)	-0.295	-0.236	-0.469	-0.691 (inactive)	-0.354 (inactive)	-0.332 (inactive)	3.09	0.534 (inactive)	0.0529	-1.04	-1.08	-0.239
C#CCN([C@H](/C=C/C1CC1)[C@@H](O)Cc1ccccc1)[C@@H](Cc1ccccc1)C(=O)OC	0.262	-0.134	-0.121	-0.363	-0.807	-0.458	-0.706	-1.67 (inactive)	-0.0804	-0.123	0.447	-0.345 (inactive)	-0.825 (inactive)	0.316 (inactive)	0.126	0.598 (inactive)	-0.128	0.237	0.606	-0.198
CCCCC(=C=CC[C@@H](O)c1ccc(OCCO)cc1)C[C@@H](O)c1ccccn1	-0.0136	1.23	-0.0473	0.314	0.0751	0.0517	1.15	-0.838 (inactive)	0.111	0.16	1.02	-0.374 (inactive)	-1.07 (inactive)	-0.689 (inactive)	1.18	0.774 (inactive)	-0.0825	0.888	0.409	-0.0787
CCCCC(=C=CC[C@H](O)c1ccc(OCCO)cc1)C[C@H](O)c1ccccn1	-0.199	0.342	-0.109	0.694	0.356	1.47	1.14	-0.865 (inactive)	0.763	0.0854	1.54	0.415 (inactive)	-1.18 (inactive)	-0.539 (inactive)	1.72	0.493 (inactive)	-0.0094	0.266	0.419	0.165
Cc1ccc(F)cc1S(=O)(=O)N[C@@H]1CCN(Cc2ccc3[nH]ccc3c2)C1	-0.0434	0.216	-0.0717	0.652	0.523	0.91	0.563	-3.16 (inactive)	0.356	-0.134	0.556	-0.765 (inactive)	-2.97 (inactive)	-0.873 (inactive)	2.31	-1.76 (inactive)	-0.177	0.418	0.933	-0.0512
COCCOC(=O)N1C(=O)[C@@]2(c3cc(C#CC4(O)CCCCCC4)ccc31)[C@H](C(=O)NC[C@H](O)c1ccccc1)[C@H]1C(=O)O[C@H](c3ccccc3)[C@H](c3ccccc3)N1[C@@H]2c1ccc(O)cc1	-0.0443	0.224	-0.0193	1	0.496	0.802	1.28	-0.0865 (inactive)	0.153	0.176	1.48	0.295 (inactive)	0.956 (inactive)	0.927 (inactive)	2.49	1.43 (inactive)	-0.0289	0.3	0.871	-0.0703
NC(=O)NCC#Cc1ccc2c(c1)[C@]1(C(=O)N2)[C@H](C(=O)N2CCCCCCC2)[C@H]2C(=O)O[C@H](c3ccccc3)[C@H](c3ccccc3)N2[C@@H]1c1ccc(O)cc1	3.57	0.346	0.688	0.8	0.879	0.94	0.947	0.805 (inactive)	2.99	2.75	1.55	0.463 (inactive)	1.06 (inactive)	1.47 (inactive)	2.56	-0.284 (inactive)	1.65	1.85	1.15	0.944
C=CCC(OC(C)=O)[C@@H]1[C@@H](N(Cc2cccc3ccccc23)C(=O)c2cccc3ccccc23)c2cc(OCCCO)ccc2N1C(=O)Cc1ccc2ccccc2c1 (stereo not given in full)	-0.101	-0.391	-0.116	0.19	-0.168	-0.371	-0.648	-1.89 (inactive)	-0.0942	-0.166	-0.254	-0.796 (inactive)	0.0827 (inactive)	-1.45 (inactive)	-0.0809	-0.225 (inactive)	-0.193	0.0493	0.002	-0.0675
